The entries come from a sample that favours the strongest signals as a whole.
Columns and labels:
Assay in all cases: glycan array binding signal (z-score within array); higher = stronger binding
Settings in all cases: glycan notation: IUPAC condensed, linker removed
[1] = target: Fuc(a1-2)Gal(b1-3)GlcNAc(b1-2)Man(a1-3)[Fuc(a1-2)Gal(b1-3)GlcNAc(b1-2)Man(a1-6)]Man(b1-4)GlcNAc(b1-4)[Fuc(a1-6)]GlcNAc
Summary of the method: (§1)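 Glycan array binding is given as a within-array Z-score, which can be read as non-binding when negative. The arrays, 3228 of them, came from the Consortium for Functional Glycomics database and were retained only where the protein sequence was available. Z-scores were averaged across arrays of the same protein sequence at different concentrations or buffers and across linkers.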

Fuc(a1-2)Gal(b1-4)Glc6S = target: Fuc(a1-2)Gal(b1-4)Glc6S
Summary of the method: as §1

[2] = target: Fuc(a1-2)[Gal(a1-3)]Gal(b1-4)GlcNAc(b1-2)Man(a1-3)[Fuc(a1-2)[Gal(a1-3)]Gal(b1-4)GlcNAc(b1-2)Man(a1-6)]Man(b1-4)GlcNAc(b1-4)GlcNAc
Summary of the method: as §1

[3] = target: Fuc(a1-2)[GalNAc(a1-3)]Gal(b1-4)GlcNAc(b1-2)Man(a1-3)[Fuc(a1-2)[GalNAc(a1-3)]Gal(b1-4)GlcNAc(b1-2)Man(a1-6)]Man(b1-4)GlcNAc(b1-4)GlcNAc
Summary of the method: as §1

[4] = target: Fuc(a1-2)[GalNAc(a1-3)]Gal(b1-4)[Fuc(a1-3)]GlcNAc
Summary of the method: as §1

[5] = target: Fuc(a1-3)[Gal(b1-4)]GlcNAc(b1-4)Gal(b1-4)[Fuc(a1-3)]GlcNAc(b1-4)Gal(b1-4)[Fuc(a1-3)]GlcNAc
Summary of the method: as §1

[6] = target: Fuc(a1-3)[Gal3S(b1-4)]GlcNAc6S
Summary of the method: as §1

[7] = target: Gal(a1-3)Gal(b1-3)[Fuc(a1-4)]GlcNAc(b1-2)Man(a1-3)[Gal(a1-3)Gal(b1-3)[Fuc(a1-4)]GlcNAc(b1-2)Man(a1-6)]Man(b1-4)GlcNAc(b1-4)GlcNAc
Summary of the method: as §1

Gal(b1-3)GalNAc = target: Gal(b1-3)GalNAc
Summary of the method: as §1

[8] = target: Gal(b1-3)GalNAc(a1-3)[Fuc(a1-2)]Gal(b1-4)Glc
Summary of the method: as §1

[9] = target: Gal(b1-3)GalNAc(b1-4)Gal(b1-4)Glc
Summary of the method: as §1

[10] = target: Gal(b1-3)GlcNAc(b1-2)Man(a1-3)[Gal(b1-3)GlcNAc(b1-2)Man(a1-6)]Man(b1-4)GlcNAc(b1-4)GlcNAc
Summary of the method: as §1

[11] = target: Gal(b1-3)[Fuc(a1-4)]GlcNAc
Summary of the method: as §1

[12] = target: Gal(b1-4)GlcNAc(b1-2)Man(a1-3)Man(b1-4)GlcNAc(b1-4)GlcNAc
Summary of the method: as §1

[13] = target: Gal(b1-4)GlcNAc(b1-2)[Gal(b1-4)GlcNAc(b1-4)]Man(a1-3)[Gal(b1-4)GlcNAc(b1-2)[Gal(b1-4)GlcNAc(b1-6)]Man(a1-6)]Man(b1-4)GlcNAc(b1-4)GlcNAc
Summary of the method: as §1

[14] = target: Gal(b1-4)GlcNAc(b1-2)[Gal(b1-4)GlcNAc(b1-4)]Man(a1-3)[GlcNAc(b1-4)][Gal(b1-4)GlcNAc(b1-2)Man(a1-6)]Man(b1-4)GlcNAc(b1-4)GlcNAc
Summary of the method: as §1

[15] = target: Gal(b1-4)GlcNAc(b1-3)Gal(b1-4)[Fuc(a1-3)GlcNAc(b1-6)]Gal(b1-4)Glc
Summary of the method: as §1

Gal6S(b1-4)GlcNAc6S = target: Gal6S(b1-4)GlcNAc6S
Summary of the method: as §1

Glc(a1-6)Glc(a1-6)Glc = target: Glc(a1-6)Glc(a1-6)Glc
Summary of the method: as §1

Glc(b1-4)Glc = target: Glc(b1-4)Glc
Summary of the method: as §1

GlcA(b1-3)GlcNAc = target: GlcA(b1-3)GlcNAc
Summary of the method: as §1

[16] = target: GlcNAc(a1-4)Gal(b1-4)GlcNAc(b1-3)Gal(b1-4)GlcNAc
Summary of the method: as §1

[17] = target: GlcNAc(a1-4)Gal(b1-4)GlcNAc(b1-3)Gal(b1-4)[Fuc(a1-3)]GlcNAc(b1-3)Gal(b1-4)[Fuc(a1-3)]GlcNAc
Summary of the method: as §1

[18] = target: GlcNAc(b1-2)Man(a1-3)[GlcNAc(b1-2)Man(a1-6)]Man(b1-4)GlcNAc(b1-4)[Fuc(a1-6)]GlcNAc
Summary of the method: as §1

[19] = target: GlcNAc(b1-2)[GlcNAc(b1-4)]Man(a1-3)[GlcNAc(b1-4)][GlcNAc(b1-2)Man(a1-6)]Man(b1-4)GlcNAc(b1-4)GlcNAc
Summary of the method: as §1

GlcNAc(b1-3)Man = target: GlcNAc(b1-3)Man
Summary of the method: as §1

[20] = target: GlcNAc(b1-3)[GlcNAc(b1-6)]GalNAc
Summary of the method: as §1

Man(a1-3)[Man(a1-6)]Man = target: Man(a1-3)[Man(a1-6)]Man
Summary of the method: as §1

Man(a1-6)Man = target: Man(a1-6)Man
Summary of the method: as §1

[21] = target: Neu5Ac(a2-3)Gal(b1-3)GalNAc(b1-3)Gal(a1-4)Gal(b1-4)Glc
Summary of the method: as §1

[22] = target: Neu5Ac(a2-3)Gal(b1-3)GalNAc(b1-4)[Neu5Ac(a2-3)]Gal(b1-4)Glc
Summary of the method: as §1

[23] = target: Neu5Ac(a2-3)Gal(b1-4)GlcNAc(b1-3)Gal(b1-4)[Fuc(a1-3)]GlcNAc
Summary of the method: as §1

[24] = target: Neu5Ac(a2-3)Gal(b1-4)[Fuc(a1-3)]GlcNAc(b1-3)GalNAc
Summary of the method: as §1

[25] = target: Neu5Ac(a2-6)Gal(b1-4)GlcNAc(b1-3)GalNAc
Summary of the method: as §1

Neu5Ac(a2-6)GalNAc = target: Neu5Ac(a2-6)GalNAc
Summary of the method: as §1

Neu5Ac(a2-8)Neu5Ac = target: Neu5Ac(a2-8)Neu5Ac
Summary of the method: as §1

[26] = target: Neu5Ac(a2-8)Neu5Ac(a2-8)Neu5Ac(a2-3)[GalNAc(b1-4)]Gal(b1-4)Glc
Summary of the method: as §1

[27] = target: Neu5Ac(a2-8)Neu5Ac(a2-8)Neu5Ac(a2-8)Neu5Ac(a2-3)[GalNAc(b1-4)]Gal(b1-4)Glc
Summary of the method: as §1

[28] = target: Neu5Ac9Ac(a2-6)Gal(b1-4)GlcNAc
Summary of the method: as §1

B1: Tectonin 2 (Laccaria bicolor) (protein)
chain: MPWKGISGSLSRISAGSVTNVWGVNAANNIYRYTGDDAKPWVQIPGALTDIGAAADGTVWGVNAAGNIYRYVWDSNHWTQIKGALKRISAGSRTNVWGVNAGGAIYRYTGDDANPWVQIPGVLSDIGAGADGTVWGVNAAGEIYRYTGDQGDPNHWVKIPGALSAISAGIKTNVWGVNSANNIYTSTGDDKNPWLGIGGSLVDIGAGTDGVVWGVNAGGGIYRWIRD
- glycan array binding signal (z-score) [1]: -0.069
- glycan array binding signal (z-score) (Fuc(a1-2)Gal(b1-4)Glc6S): -0.349
- glycan array binding signal (z-score) [2]: 9.62
- glycan array binding signal (z-score) [3]: -0.16
- glycan array binding signal (z-score) [4]: -0.145
- glycan array binding signal (z-score) [5]: -0.16
- glycan array binding signal (z-score) [6]: 0.299
- glycan array binding signal (z-score) [7]: -0.008
- glycan array binding signal (z-score) (Gal(b1-3)GalNAc): -0.212
- glycan array binding signal (z-score) [8]: -0.46
- glycan array binding signal (z-score) [9]: -0.123
- glycan array binding signal (z-score) [10]: 0.354
- glycan array binding signal (z-score) [11]: -0.348
- glycan array binding signal (z-score) [12]: -0.226
- glycan array binding signal (z-score) [13]: -0.038
- glycan array binding signal (z-score) [14]: 0.732
- glycan array binding signal (z-score) [15]: -0.568
- glycan array binding signal (z-score) (Gal6S(b1-4)GlcNAc6S): 2.71
- glycan array binding signal (z-score) (Glc(a1-6)Glc(a1-6)Glc): -0.136
- glycan array binding signal (z-score) (Glc(b1-4)Glc): -0.277
- glycan array binding signal (z-score) (GlcA(b1-3)GlcNAc): 4.49
- glycan array binding signal (z-score) [16]: -0.238
- glycan array binding signal (z-score) [17]: 2.15
- glycan array binding signal (z-score) [18]: 0.258
- glycan array binding signal (z-score) [19]: -0.327
- glycan array binding signal (z-score) (GlcNAc(b1-3)Man): -0.371
- glycan array binding signal (z-score) [20]: -0.21
- glycan array binding signal (z-score) (Man(a1-3)[Man(a1-6)]Man): -0.426
- glycan array binding signal (z-score) (Man(a1-6)Man): -0.438
- glycan array binding signal (z-score) [21]: 0.073
- glycan array binding signal (z-score) [22]: 2.34
- glycan array binding signal (z-score) [23]: 2.47
- glycan array binding signal (z-score) [24]: 2.62
- glycan array binding signal (z-score) [25]: 1.14
- glycan array binding signal (z-score) (Neu5Ac(a2-6)GalNAc): -0.325
- glycan array binding signal (z-score) (Neu5Ac(a2-8)Neu5Ac): -0.07
- glycan array binding signal (z-score) [26]: -0.445
- glycan array binding signal (z-score) [27]: 2.33
- glycan array binding signal (z-score) [28]: 0.77
